In PubChem BioAssay AID1159580 (chemical genetic matrix, 2015):
The campaign covered roughly 5,500 compounds. About 2,000 (36%) were called active. Roughly 18% stayed inconclusive and do not appear here. No stated cut-off is given here; in the data, active means normalized growth mostly below about 0.91 (no sharp cut-off); inconclusive means no clear call, values can overlap the other calls; inactive means mostly above about 0.92. Some of the results follow.

Assay: chemical genetic growth profiling, strain panel (AID 1159580);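 further: tested at 20 µM; growth read once vehicle control cultures reached saturation at 30 °C; 1 = growth at the plate median or of vehicle wells; lower values mean less growth of the strain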
Conditions: growth OD

Measured: normalized growth

CCCc1nc(C(C)(C)O)c(C(=O)OCc2oc(=O)oc2C)n1Cc1ccc(-c2ccccc2-c2nn[nH]n2)cc1
inactive: S. cerevisiae deletion strains, locus YKL009W, strain mrt4, active compounds read low 0.957 | S. cerevisiae deletion strains, locus YKL068W, active compounds read low 0.988 | S. cerevisiae deletion strains, locus YKL085W, strain MDH1 (second series), active compounds read low 0.98 | S. cerevisiae deletion strains, locus YKL085W, strain MDH1, active compounds read low 0.98 | S. cerevisiae deletion strains, locus YKL160W, strain elf1, active compounds read low 0.994 | S. cerevisiae deletion strains, locus YKL190W, strain CNB1, active compounds read low 1.01 | S. cerevisiae deletion strains, locus YKR001C, strain vps1, active compounds read low 0.985 | S. cerevisiae deletion strains, locus YKR026C, strain gcn3, active compounds read low 0.976 | S. cerevisiae deletion strains, locus YKR091W, strain srl3, active compounds read low 0.981 | S. cerevisiae deletion strains, locus YLL001W, strain dnm1, active compounds read low 0.972 | S. cerevisiae deletion strains, locus YLL026W, active compounds read low 0.958 | S. cerevisiae deletion strains, locus YLL041C, strain sdh2, active compounds read low 0.972 | S. cerevisiae deletion strains, locus YLR027C, strain aat2, active compounds read low 0.984 | S. cerevisiae deletion strains, locus YLR039C, strain RIC1, active compounds read low 0.981 | S. cerevisiae deletion strains, locus YLR058C, strain SHM2, active compounds read low 0.988 | S. cerevisiae deletion strains, locus YLR102C, strain apc9, active compounds read low 0.989 | S. cerevisiae deletion strains, locus YLR113W, strain HOG1, active compounds read low 0.987 | S. cerevisiae deletion strains, locus YLR221C, strain rsa3, active compounds read low 1.02 | S. cerevisiae deletion strains, locus YLR258W, strain gsy2, active compounds read low 0.977 | S. cerevisiae deletion strains, locus YLR262C, strain YPT6 (second series), active compounds read low 0.962 | S. cerevisiae deletion strains, locus YLR262C, strain YPT6, active compounds read low 0.987 | S. cerevisiae deletion strains, locus YLR268W, strain sec22, active compounds read low 0.971 | S. cerevisiae deletion strains, locus YLR320W, strain mms22, active compounds read low 1.01 | S. cerevisiae deletion strains, locus YLR330W, strain CHS5, active compounds read low 0.995 | S. cerevisiae deletion strains, locus YLR342W, strain FKS1 (second series), active compounds read low 0.977 | S. cerevisiae deletion strains, locus YLR342W, strain FKS1, active compounds read low 0.978 | S. cerevisiae deletion strains, locus YLR357W, strain rsc2, active compounds read low 0.985 | S. cerevisiae deletion strains, locus YLR370C, strain arc18, active compounds read low 0.947 | S. cerevisiae deletion strains, locus YLR371W, strain rom2, active compounds read low 0.985 | S. cerevisiae deletion strains, locus YLR384C, strain iki3, active compounds read low 0.977 | S. cerevisiae deletion strains, locus YLR418C, strain cdc73, active compounds read low 0.952 | S. cerevisiae deletion strains, locus YML016C, strain PPZ1, active compounds read low 0.993 | S. cerevisiae deletion strains, locus YML032C, strain rad52, active compounds read low 0.993 | S. cerevisiae deletion strains, locus YML120C, strain ndi1, active compounds read low 0.97 | S. cerevisiae deletion strains, locus YML124C, strain tub3, active compounds read low 0.984 | S. cerevisiae deletion strains, locus YMR058W, strain fet3, active compounds read low 0.965 | S. cerevisiae deletion strains, locus YMR078C, strain ctf18, active compounds read low 0.99 | S. cerevisiae deletion strains, locus YMR125W, strain sto1, active compounds read low 0.932 | S. cerevisiae deletion strains, locus YMR129W, active compounds read low 0.97 | S. cerevisiae deletion strains, locus YMR205C, strain PFK2, active compounds read low 0.976 | S. cerevisiae deletion strains, locus YMR223W, strain ubp8, active compounds read low 0.995 | S. cerevisiae deletion strains, locus YMR231W, strain pep5, active compounds read low 0.967 | S. cerevisiae deletion strains, locus YMR263W, strain SAP30, active compounds read low 1.02 | S. cerevisiae deletion strains, locus YMR307W, strain GAS1, active compounds read low 0.894 | S. cerevisiae deletion strains, locus YNL067W, strain RPL9B, active compounds read low 1.03 | S. cerevisiae deletion strains, locus YNL071W, strain lat1, active compounds read low 0.977 | S. cerevisiae deletion strains, locus YNL128W, strain TEP1, active compounds read low 1.02 | S. cerevisiae deletion strains, locus YNL153C, strain GIM3, active compounds read low 0.996 | S. cerevisiae deletion strains, locus YNL183C, strain NPR1, active compounds read low 0.963 | S. cerevisiae deletion strains, locus YNL209W, strain ssb2, active compounds read low 0.971 | S. cerevisiae deletion strains, locus YNL233W, strain BNI4, active compounds read low 0.992 | S. cerevisiae deletion strains, locus YNL248C, strain rpa49, active compounds read low 0.969 | S. cerevisiae deletion strains, locus YNL250W, strain rad50, active compounds read low 0.992 | S. cerevisiae deletion strains, locus YNL271C, strain bni1, active compounds read low 0.992 | S. cerevisiae deletion strains, locus YNL298W, strain CLA4, active compounds read low 0.975 | S. cerevisiae deletion strains, locus YNL307C, strain MCK1, active compounds read low 0.992 | S. cerevisiae deletion strains, locus YNL322C, strain KRE1 (second series), active compounds read low 0.972 | S. cerevisiae deletion strains, locus YNL322C, strain KRE1, active compounds read low 0.997 | S. cerevisiae deletion strains, locus YNR049C, strain mso1, active compounds read low 0.968 | S. cerevisiae deletion strains, locus YNR052C, strain pop2, active compounds read low 0.99 | S. cerevisiae deletion strains, locus YOL006C, strain TOP1, active compounds read low 0.998 | S. cerevisiae deletion strains, locus YOL012C, strain htz1 1.03 | S. cerevisiae deletion strains, locus YOL147C, strain pex11, active compounds read low 0.998 | S. cerevisiae deletion strains, locus YOR001W, strain rrp6, active compounds read low 0.943 | S. cerevisiae deletion strains, locus YOR061W, strain CKA2, active compounds read low 0.989 | S. cerevisiae deletion strains, locus YOR069W, strain VPS5, active compounds read low 0.994 | S. cerevisiae deletion strains, locus YOR070C, strain gyp1, active compounds read low 0.992 | S. cerevisiae deletion strains, locus YOR080W, strain dia2, active compounds read low 0.964 | S. cerevisiae deletion strains, locus YOR083W, strain WHI5, active compounds read low 0.993 | S. cerevisiae deletion strains, locus YOR106W, strain vam3, active compounds read low 0.969 | S. cerevisiae deletion strains, locus YOR136W, strain idh2, active compounds read low 0.986 | S. cerevisiae deletion strains, locus YOR144C, strain elg1, active compounds read low 0.985 | S. cerevisiae deletion strains, locus YOR184W, strain ser1, active compounds read low 0.995 | S. cerevisiae deletion strains, locus YOR231W, strain MKK1, active compounds read low 0.958 | S. cerevisiae deletion strains, locus YOR265W, strain rbl2, active compounds read low 0.979 | S. cerevisiae deletion strains, locus YOR270C, strain vph1, active compounds read low 1.01 | S. cerevisiae deletion strains, locus YOR290C, strain snf2, active compounds read low 0.983 | S. cerevisiae deletion strains, locus YOR316C, strain cot1, active compounds read low 0.989 | S. cerevisiae deletion strains, locus YPL051W, strain arl3, active compounds read low 0.988 | S. cerevisiae deletion strains, locus YPL055C, strain LGE1, active compounds read low 0.993 | S. cerevisiae deletion strains, locus YPL078C, strain atp4, active compounds read low 0.961 | S. cerevisiae deletion strains, locus YPL106C, strain sse1, active compounds read low 0.894 | S. cerevisiae deletion strains, locus YPL240C, strain hsp82, active compounds read low 0.974 | S. cerevisiae deletion strains, locus YPL241C, strain CIN2, active compounds read low 0.999 | S. cerevisiae deletion strains, locus YPL256C, strain CLN2, active compounds read low 0.95 | S. cerevisiae deletion strains, locus YPR119W, strain clb2, active compounds read low 0.992 | S. cerevisiae deletion strains, locus YPR141C, strain kar3, active compounds read low 0.99 | S. cerevisiae deletion strains, locus YPR163C, strain tif3, active compounds read low 0.981 | S. cerevisiae deletion strains, locus YPR167C, strain met16, active compounds read low 0.982 | S. cerevisiae deletion strains, strain wtn01, active compounds read low 0.981 | S. cerevisiae strains, strain wild type, active compounds read low 1.02
